Assay outcomes from PubChem.
KB-3-1 tox = KB-3-1 parental cell cytotoxicity; 400,000 tested, 1.4% active; KB-3-1 viability, CellTiter-Glo ATP luminescence, 72 h; AID 1347075; Potency, µM (top dose mostly 46.1 µM), actives largely listed as cytotoxic; note: nearly all actives have a fitted effect of over 60% in size
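Screening of KB-3-1 cells (DMEM, 10% FBS, phenol-red free) ran from lowest to highest compound concentration; after 72 h at 37 °C viability was read luminescently and curves fitted.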
TDP1 cell noCPT = qHTS for Inhibitors of human tyrosyl-DNA phosphodiesterase 1 (TDP1): qHTS in cells in absence of CPT | DT40 Tdp1-/- hTDP1 cells, no CPT, ATP luminescence, 48 h | 420,000 tested, 15% active | AID 686978, 2013 | Potency, µM (top dose mostly 46.2 µM), for inactives: at the highest dose activity change, negative = growth inhibition, most hits filed as inhibitors; note: nearly all actives have a fitted effect of over 55% in size
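Luminescent ATP content (CellTiter-Glo) served as the growth readout. Knockout chicken DT40 cells expressing human TDP1 were exposed to compounds without camptothecin for a minimum 48 hr at 37 °C.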
HT1080 IDH1KD tx = HT-1080 IDH1 knockdown cell toxicity (counter line). 360,000 tested, 2% active. Potency, µM (doses to about 46.1 µM), for the others: top-dose activity, negative = toxicity, actives largely listed as cytotoxic. HT-1080 IDH1 knockdown viability, ATP luminescence, 48 h;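 note: 0% = DMSO wells and -100% = cell-free medium wells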
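In this qHTS, HT-1080 cells depleted of IDH1 are exposed for 48 h at 37 °C to compound titrations. Toxicity is scored from CellTiter-Glo luminescence, with DMSO as full viability and medium alone as none.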
HT1080NT lethal = kills 2HG-producing HT-1080-NT fibrosarcoma cells; Potency, µM (titrated, usually from 46.1 µM), without a hit: at the highest dose activity, negative = less viability, hits mostly cytotoxic; 360,000 tested, 1.6% active; HT-1080-NT fibrosarcoma viability, CellTiter-Glo ATP luminescence, 48 h;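 note: NT is the 2HG producing partner of a matched IDH1 knockdown line; 0% = DMSO-treated cells and -100% = media-only wells without cells; nearly all actives have a fitted effect of over 55% in size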
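A 48-hour cytotoxicity screen used HT-1080-NT cells plated 2 hours before compound delivery. ATP-based CellTiter-Glo luminescence measured viability, normalized to DMSO and no-cell controls.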
DT40 TDP1 CPT = growth inhibition of DT40 Tdp1-/-;hTDP1 cells with camptothecin (screen for TDP1 inhibitors); chicken DT40 Tdp1-/-;hTDP1 cells + 20 nM CPT, ATP luminescence, 48 h; Potency, µM (series often up to 46.2 µM), for inactives: top-dose activity change, negative = growth inhibition, usual class: inhibitors; 420,000 tested, 12% active; AID 686979; note: nearly all actives have a fitted effect of over 55% in size
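Chicken DT40 Tdp1-/- cells stably complemented with human TDP1 were seeded at 400 cells/well in medium containing 20 nM camptothecin, exposed to pin-transferred compounds, and grown at 37 °C for at least 48 hr. Viability was read as ATP luminescence.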
KB-V1 cytotox = kills drug-selected multidrug resistant KB-V1 cells. KB-V1 MDR cells viability, CellTiter-Glo, 72 h. Potency, µM (titrated, usually from 46.1 µM), hits mostly cytotoxic. 400,000 tested, 3.4% active; note: nearly all actives have a fitted effect of over 60% in size
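KB-V1, DMEM (no phenol red) + 10% FBS; cpd pin-transferred, titration series; 72 h, 37 degrees C; CellTiter-Glo, luminescence. Data normalized, curve-fit.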
The depositor's hits bear a star; i = inactive; ? = inconclusive; . = no result shown; ! = not active in a repeat; [ ] = remark or other dose. The list is not random: actives were taken first. Their share in the collection is about 19%. Calls come from the whole dose curve; as a rule, active = well fitted curve in the direction sought with a large enough effect; inconclusive = small, poorly fitted or top-dose-only effect, or another doubt; inactive = no such curve, though single readings can be large; an effect the other way counts as inactive or inconclusive. Unless noted, % is set by controls: 0 for no effect and ±100 for the full control effect; potency is the fitted concentration of half-maximal effect.

SMILES	KB-3-1 tox	TDP1 cell noCPT	HT1080 IDH1KD tx	HT1080NT lethal	DT40 TDP1 CPT	KB-V1 cytotox
CC1CCN(CC(=O)N2CCCc3c2c(=O)oc2ccc(OCc4ccccc4)cc32)CC1	?	13µM*!	?	?	?	?
Cc1cc(C)c(S(=O)(=O)N2CCCOC2CNC(=O)C(=O)NCCc2c[nH]c3ccccc23)c(C)c1 (configuration not stated)	i	15µM*	-28%	-1%	?	16µM*
COc1ccc(CC(N)c2csc(NC(=O)C(c3ccccc3)c3ccccc3)n2)cc1 (configuration not stated)	?	6.5µM*	21µM*	?	18µM*	21µM*
Cc1nc2c(N=Nc3ccccc3F)c(N)nn2c(N)c1C#N	i	-22%	?	24%	-28%	i
COCCNC(=S)N/N=C(\C)CCc1ccc2c(c1)OCO2	i	-26%	15%	-4%	-30%	i
CN(CC(=O)Nc1ccc(F)cc1)C(=O)COc1ccc(C(=O)c2ccccc2)cc1	i	21µM*	-12%	-12%	?	i
CCCCN1C(=O)C(CC(=O)NCc2cccc3ccccc23)CC(C(=O)N2CCCCCC2)=C1C (configuration not stated)	?	?	-5%	0%	?	9.2µM*
Cc1cc2c3c(c1C)C1(C(=O)N3C(C)(C)CC2C)C(C#N)=C(N)Oc2n[nH]c(C)c21 (configuration not stated)	?	23µM*	?	?	?	i
Cc1ccc(NC(=O)c2ccc(=O)n(CC(=O)Nc3cc(C)cc(C)c3)n2)cc1	.	-25%	.	.	3%	.
O=C1CC(=Nc2ccccc2)NN1c1ccccc1	?	-26%	?	18µM*	-25%	i
COC(=O)NCC(c1cccnc1)N1CCN(c2ccccc2)CC1 (configuration not stated)	i	-6%	2%	2%	3%	i
CN1CCN(C2=C(Cl)C(=O)N(c3cccc(Cl)c3)C2=O)CC1	i	-4%	7%	2%	-9%	i
Cc1cc(OCC(=O)Nc2cc(-c3nc4ccccc4[nH]3)ccc2C)ccc1Cl	.	7.3µM*	.	.	15µM*	.
O=C(NCc1cccs1)c1nc2c(nnn2Cc2ccc(F)cc2)c(=O)[nH]1	i	-25%	?	-22%	?	23µM*
CC1CCC(C(=O)c2c(O)c3ccccc3oc2=O)CC1 (configuration not stated)	?	18µM*	-14%	-23%	18µM*	3.7µM*
Cc1ccnc(NC(c2cc(C)ccc2O)c2ccc3cccnc3c2O)c1 (configuration not stated)	.	10µM*	.	.	?	.
O=C(Cn1nc(Br)nc1Br)c1ccccc1	i	-4%	16%	-1%	1%	i
O=C(C1CC1)N1CCN(c2ccc(O)cc2)CC1	i	?	-26%	-24%	?	i
COc1ccc(CCNC(=O)CN(c2ccc(OC)c(OC)c2)S(=O)(=O)c2ccc(C)cc2)cc1	i	-21%	0%	1%	-7%	i
CCc1nc2c(OCCC3CCCCC3)cccn2c1N(C=O)Cc1ccc(OC)cc1	i	?	?	?	?	?
CCC1=Nc2cc(C(=O)NCc3ccco3)ccc2Sc2ccccc21	2.6µM*	4.6µM*	5.8µM*	2.6µM*	3.3µM*	?
CCc1ccc(/C=N/NC(=O)c2cc(-c3ccncc3)nc3ccccc23)s1	4.6µM*	3.3µM*	?	?	4.6µM*	i
COC(=O)c1ccc(C(=O)OC)c(=O)[nH]1	i	-2%	3%	3%	14%	i
CC(C)(C)OC(=O)N1CCC(C(=O)Nc2ccc(C(=O)NCc3ccccc3)cc2)CC1	i	15µM*	-7%	-6%	16µM*	i
COc1cccc(CNCCSc2nnnn2-c2ccccc2)c1OC	i	23µM*	.	.	?	i
SMILES	KB-3-1 tox	TDP1 cell noCPT	HT1080 IDH1KD tx	HT1080NT lethal	DT40 TDP1 CPT	KB-V1 cytotox
CCOC(=O)C1CCN(C(=O)COC(=O)Cc2ccc(Cl)cc2)CC1	i	-4%	-1%	14%	1%	i
COc1cccc(/C=N/NC(=O)c2[nH]c(C)c(C(=O)N/N=C/c3cccc(OC)c3O)c2C)c1O	?	3.3µM*	-29%	-21%	5.2µM*	i
CCCCn1c(N)c(N(CCOC)C(=O)c2ccc3c(c2)C(=O)N(c2cc(C)ccc2C)C3=O)c(=O)[nH]c1=O	i	0%	10%	17%	-13%	i
CC(=O)c1ccccc1NC(=O)c1ccc(OCc2c(C)noc2C)cc1	i	18µM*	-3%	-9%	?	i
c1ccc2c(N3CCCCC3)nc(N3CCCCC3)nc2c1	?	?	-5%	1%	18µM*	?
CCOc1ccc(C(CC(=O)O)NC(=O)COc2ccc3ccccc3c2)cc1OC (configuration not stated)	i	-1%	1%	3%	-5%	?
Nc1ncnc2c1ncn2[C@@H]1O[C@H](C(=O)NS(=O)(=O)c2cccs2)[C@@H](O)[C@H]1O	i	6%	22%	16%	-16%	i
O=C1c2ccccc2S(=O)(=O)c2cc(C(=O)N3CCC(C(=O)N4CCCCC4)CC3)ccc21	i	-23%	6%	5%	-24%	?
CCN(CC)CCNC(=O)c1ccc(NC(=O)COc2ccc3c(c2)CCC3)cc1	i	?	-1%	-10%[9.24 µM]	?	i
COc1ccccc1NC(=O)c1nc(S(=O)(=O)Cc2ccccc2)ncc1Cl	7.3µM*	1.6µM*	3.7µM*	12µM*	1.3µM*	?
CN(C(=O)c1cccc(NC(=O)Cc2ccc(NC(=O)C3CCCN(C(=O)C4CCCC4)C3)cc2)c1)C1CC1 (configuration not stated)	i	?	6%	9%	-27%	i
COc1ccc(C(O)c2nc(-c3cccc(C(F)(F)F)c3)cs2)cc1 (configuration not stated)	i	?	?	-19%	21µM*	i
O=C(O)c1cc(N=Cc2c(O)c3ccccc3oc2=O)ccc1O	?	-20%	?	?	?	i
COc1ccc(NC(=O)c2ccc(COCC(F)(F)F)cc2)cc1OC	i	?	-2%	8%	2%	21µM*
